According to the OligoGym collection:

The sequences below were run against CACNA1S (assay: pooled miR-30 sensor sort-seq; sequence = guide strand). Conditions: shRNA.
Also: reference of the scale not given here.

Sequence | sensor-assay potency score (higher = more potent)
TAGTATGCAAAGTTGGTGCCAC | 0.194
TTGTCGAAGTGGAAGTCGCTGT | -0.229
TTGAGGACAATCTCCACAGTGA | -0.144
TTCCAGGAAGTTGTCCACCTGG | -0.276
TACATCTTCATCAGCATCTCAG | -0.408
TTGAGCAGGATGTAGTTGCCAC | -0.202
TCTAGTTGCTGCTTCTCCCGGA | 0.563
TTCATCAGCATCTCAGTGGTGA | 0.298
TATCTCAGCAAACTGGAGGGGT | -0.123
TCTTGTACTCAGTCTCTCCCTG | 0.136
TTGGTGATCTTGAAGATCCTCA | 0.453
TTGGACAAGTCGGTGCACCTGA | 0.00785
ATACTGTACACATTGGCGCTGG | 0.068
TTACCTTCCGTCTTGATCTTGA | 0.578
TTCAGCATCTCCACACAGGGTT | 0.136
TTTAAGGATCTGATTTCTCATG | -1.14
TAGTAGTATGCAAAGTTGGTGC | -0.181
TCTGAAGTCCTCAACATCCATG | -1.41
TACACGTAGTAGTAGCCCCTGC | -0.425
TTGAGGTCCAGTCTTCCCCTGT | -0.528
TTGATCTTGAGTGCCGTGCGGA | -0.578
TTGAGGATCATCTCCAGGGTGA | -0.175
TTGATCAGCCTCATGACACGGA | 0.698
ATTAGATTCAAACTCATCGATT | -0.846

What follows are sequences tested against CACNA2D4 in the same assay as above. Conditions: shRNA.

Sequence | sensor-assay potency score (higher = more potent)
TCAGGTGTCAGGAACTTCCTGT | 0.631
TTATACTTCTCAAACACCGGCT | -0.014
TAATAGTCGAACACCAGGGATT | -1.39
TATACTTCTCAAACACCGGCTC | -0.108
TCGATTGTCTCGGTCCGCCTGG | -0.412
TTGGAGATCAGAATGAACCCGT | 0.657
TCTGTGATGCAGTAGATCCAGT | -0.578
TTTGACTTCTGTCGCCTCCTGC | -0.115
TTGTTGTCGATGACGAAGCAGT | -0.871
TTCCAGAGGAATCTTGGCCTGT | 0.14
TTGTAATAGTCGAACACCAGGG | -0.554
TTTATACCTGGATAGATCCTGA | -0.0984
